Mcl-1 Bim block = disrupts Bim peptide binding to human Mcl-1; hit rate 0.1% among 190,000; inhibition, % at 10 µM; Bead-based flow cytometry, Bim peptide-Mcl-1 binding; in the data active = inhibition above about 40%;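 also: 0% = no compound tracer wells and 100% = peptide blocker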
Target sequence (Q07820 whole entry, looked up): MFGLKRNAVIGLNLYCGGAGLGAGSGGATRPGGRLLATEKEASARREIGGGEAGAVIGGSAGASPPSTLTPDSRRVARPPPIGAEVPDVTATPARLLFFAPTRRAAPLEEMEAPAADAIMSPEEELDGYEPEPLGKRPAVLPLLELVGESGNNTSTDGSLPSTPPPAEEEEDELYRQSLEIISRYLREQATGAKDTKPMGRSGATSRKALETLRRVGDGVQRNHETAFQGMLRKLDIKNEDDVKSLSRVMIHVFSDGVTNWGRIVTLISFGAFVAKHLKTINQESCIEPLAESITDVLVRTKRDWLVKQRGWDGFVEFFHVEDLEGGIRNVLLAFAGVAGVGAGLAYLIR
Mcl1 Noxa PPI = disrupts binding of human Mcl-1 to Noxa peptide; Q07820; TR-FRET Mcl-1/Noxa peptide binding, 2 h; inhibition, % at 21.7 µM; hit rate 1.5% among 220,000; AID 1022;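 active = compounds that cut the protein-peptide binding signal by more than 50% relative to plate controls in a single-dose test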;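 also: His-tagged Mcl-1 with rhodamine Noxa BH3 peptide and terbium anti-His antibody; 0% = Mcl-1 plus Noxa peptide wells and 100% = peptide-only wells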
Arbovirus inh = blocks arbovirus infection. arbovirus infection cell-based antiviral screen. inhibition, % at 10 µM. hit rate 0.37% among 200,000. AID 1251; in the data active = inhibition above about 30%
Mcl1 Bid PPI = Mcl-1/Bid interaction inhibition | Q07820 | TR-FRET Mcl-1/Bid-Dy647 peptide binding, 1536-well | AID 1021 | inhibition, % at 21.7 µM | hit rate 0.97% among 220,000;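 active = compounds that cut the binding signal by more than half at the single screening dose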;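 also: His-tagged Mcl-1 with europium anti-His antibody binding Bid BH3 peptide; 0% = Mcl-1 plus peptide wells and 100% = peptide-only wells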
14-3-3 Bad PPI = disrupts binding of bovine 14-3-3 zeta to phospho-Bad peptide. hit rate 0.71% among 220,000. inhibition, % at 21.7 µM. AID 781. P63103. TR-FRET 14-3-3zeta/Dy647-pBad peptide displacement, 1 h;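 active = inhibition above about 70%, limit read from the data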;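 also: 0% = full 14-3-3 plus peptide FRET controls and 100% = background without 14-3-3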
* hit, by the source's call; nt = not tested or not shown. Shown are actives, neighbours in structure and some others; about 3% of the full set was active somewhere.

SMILES	Mcl-1 Bim block	Mcl1 Noxa PPI	Arbovirus inh	Mcl1 Bid PPI	14-3-3 Bad PPI
Cc1ccc(Cl)cc1NC(=O)Nc1cccs1	-15	22	19	-33	-8
CCCCCCCC1CC(/C(C)=N/NC(N)=O)OC1=O (centres undefined)	-3	3	8	-3	2
COC(=O)c1cc(=O)n(CCc2ccc(OC)c(OC)c2)c(=Nc2ccc(F)c(Cl)c2)s1	-3	-9	-40	-15	-1
Cc1ccc(-n2[nH]c(=O)c3cccnc32)cc1	-5	65*	7	-11	-13
COc1cc(C(=O)Nc2sc(C)c(C)c2C(=O)O)cc(OC)c1OC	3	28	44*	-61	-2
CC1(C)C(=O)Nc2ccccc2N1C(=O)Cn1ncc(Cl)c(Cl)c1=O	nt	58*	nt	-1	-2
CC(NCc1ccccc1)C1COc2ccccc2O1 (centres undefined)	-3	nt	0	60*	48
COc1cc(C(=O)O)ccc1OCC(=O)N1CCOCC1	0	8	-1	-1	4
Cc1cccc(OCC(=O)N(C)CCc2ccccn2)c1	0	12	4	57*	71*
CCOC(=O)c1sc(NC(=O)CCCn2nc([N+](=O)[O-])cc2C)c(C(=O)OCC)c1C	3	18	7	-9	-11
Cc1cc(NC(=O)CSc2nnc(-c3ccccc3)c(-c3ccccc3)n2)no1	-1	-14	-20	-27	-14
Cc1cc(Cl)ccc1NNC(=O)CCc1ccccc1	nt	11	nt	-50	-1
O=C1[C@H]2[C@@H](C(=O)N1c1cc(Cl)cc(Cl)c1)[C@]1(C(=O)Nc3ccccc31)N1CCC[C@@H]21	-3	21	11	-10	11
O=C(COc1ccccc1[N+](=O)[O-])Nc1ccc2c(c1)OCO2	2	19	-2	-24	-15
O=C1NC(=S)N/C1=C/c1cccc([N+](=O)[O-])c1	5	4	2	6	7
Cc1ccccc1C(=O)Nc1ccc(C(=O)N/N=C/c2ccc(O)c(Br)c2)cc1	1	58*	3	-32	-6
CCCC1(CCC)NC(=O)N(CC(=O)c2cc(C)n(-c3ccc4c(c3)OCO4)c2C)C1=O	25	8	12	51*	-5
O=C(NC(Cc1c[nH]c2ccccc12)C(=O)O)c1ccccc1 (centres undefined)	-3	2	0	-40	8
CC(C)(C)c1ccc(/C=C/C(=O)c2ccc(NC3=NCCCS3)cc2)cc1	-6	23	-21	11	-12
CS(=O)(=O)c1ccc2nc(NC(=O)c3cccc(NS(=O)(=O)c4ccc(F)c(F)c4)c3)sc2c1	-3	-27	65*	16	-4
COCCNC(=O)c1cc(Sc2nnc(C)s2)nc2ccccc12	nt	0	nt	-7	-2
CCN(CC)c1ccc(NC(=O)COC(=O)c2ccc3ccccc3n2)cc1	-7	57*	3	-20	9
O=C(COC(=O)c1ccc(NS(=O)(=O)c2cccs2)cc1)NCc1ccco1	nt	107*	nt	-22	36
CCCCCC(=O)NC(=S)Nc1cccc(-c2nc3ncccc3o2)c1	nt	1	nt	-67	3
CC1=CC(=O)c2ccccc2C1=O	0	12	-44	12	1
SMILES	Mcl-1 Bim block	Mcl1 Noxa PPI	Arbovirus inh	Mcl1 Bid PPI	14-3-3 Bad PPI
COc1ccc(CN2C(=O)c3cccnc3C2Nc2ccc(C)cc2)cc1 (centres undefined)	0	20	-6	12	28
CN(C)S(=O)(=O)c1cccc(NC(=O)COC(=O)c2cc3ccccc3oc2=O)c1	nt	24	nt	80*	26
Cc1cc(C)c2nc(-c3ccccn3)cc(C(=O)Nc3ccc(S(=O)(=O)Nc4cc(C)on4)cc3)c2c1	-1	36	-10	-3	-2
N#Cc1cccc(C#N)c1Oc1ccc(N)cc1	nt	-2	nt	-47	-5
COc1ccc(NC(=O)CN(C)C(C)C(=O)N2CCCCC2)cc1 (centres undefined)	-3	24	7	56*	66
CCC1CCC2(CC1)NC(CO)(CO)CO2 (centres undefined)	-2	2	-1	64*	10
Cc1ccc(COc2cccc3c2CCN(Cc2ccc(F)cc2)C3=O)cc1	-3	12	-7	54*	4
CCC1=NNc2cccc3c(OC)ccc1c23	32	78*	-5	-2	-12
COc1cc2cc(C(c3nnnn3C(C)(C)C)N3CCC(C)CC3)c(=O)[nH]c2cc1OC (centres undefined)	-4	-10	-10	-4	12
O=C(Nc1ccc(Br)cc1Cl)c1cnccn1	-1	1	-5	-3	-1

Assay outcomes as filed in PubChem BioAssay.
